Screening data deposited in PubChem by several laboratories.
The full list was thinned out, with hits kept by preference.
FXIIa mix inh = human factor XIIa inhibitors, primary screen, biochemical, pooled compound mixtures, fluorogenic substrate | Coagulation factor XII (Homo sapiens), P00748 | AID 684, 2007 | purified FXIIa | inhibition, % at 5 µM | 62,000 tested, 0.2% active;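 note: 0% = enzyme without compound and 100% = no enzyme blank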
TNAP act mid DEA = human TNAP enzyme activators, primary screen, biochemical, luminescent, intermediate phosphate acceptor level | Alkaline phosphatase, tissue-nonspecific isozyme (Homo sapiens), P05186 | purified TNAP, CDP-star luminescence, 100 mM DEA, 30 min; active compounds read high; scale: 0 levamisole-inhibited, 1 vehicle-only enzyme | activation factor at 20 µM | 64,000 tested, under 10 active;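 active = activation factor of at least 2 at 20 µM, relative to controls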
FXIa inh mix = FXIa protease inhibitors in compound pools, primary screen, biochemical, 10-compound mixtures. Coagulation factor XI (Homo sapiens), P03951. purified FXIa, fluorogenic substrate, pooled mixtures. inhibition, % at 5 µM. 62,000 tested, 0.19% active. AID 680, 2007;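 note: each value is inhibition by a whole ten-compound pool holding the compound; 0% = enzyme with no mixture and 100% = wells lacking enzyme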
HePTP inhibitor = inhibitors of human HePTP phosphatase, primary screen, biochemical, absorbance, leukemia target. Tyrosine-protein phosphatase non-receptor type 7 (Homo sapiens), P35236. recombinant HePTP phosphatase activity, OD absorbance. inhibition, % at 20 µM. 110,000 tested, 0.64% active; in the data active = inhibition above about 50%;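 note: plate controls were vehicle for no effect and reference inhibitor for full effect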
Target sequence (P35236 whole entry, looked up): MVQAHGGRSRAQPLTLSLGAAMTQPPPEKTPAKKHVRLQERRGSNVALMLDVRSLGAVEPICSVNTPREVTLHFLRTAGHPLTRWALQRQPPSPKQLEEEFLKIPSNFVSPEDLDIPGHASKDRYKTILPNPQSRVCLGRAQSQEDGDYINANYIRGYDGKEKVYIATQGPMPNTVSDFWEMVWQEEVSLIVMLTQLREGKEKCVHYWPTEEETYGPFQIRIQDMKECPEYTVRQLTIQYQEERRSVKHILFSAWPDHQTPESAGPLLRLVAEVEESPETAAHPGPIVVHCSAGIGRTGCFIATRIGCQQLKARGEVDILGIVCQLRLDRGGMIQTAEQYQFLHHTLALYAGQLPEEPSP
D1 allo mod = D1 CRE-luciferase signal change, two-sided – cell-based, HEK293 D1, dopamine EC30, D1 allosteric modulator project, primary screen | dopamine EC30 potentiation; actives deviate in either direction | 58,000 tested, 5.9% active | AID 641, 2007 | B-score at 10 µM | D(1A) dopamine receptor (Homo sapiens), P21728;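 active = luminescence count or its row- and column-corrected plate score outside the 99.7% band of the plate's sample wells, on either side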
Candida biofilm = clotrimazole potentiators killing Candida biofilms, primary screen, with clotrimazole, Alamar Blue; C. albicans biofilm + clotrimazole; 85,000 tested, 0.14% active; inhibition, % at 6 µM; AID 834, 2007;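 active = inhibition above 20%; inactive = inhibition below 20%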;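 note: preformed 24 hr biofilms exposed to compound for 48 hr; 0% = biofilm without compound and 100% = blank killed by clotrimazole plus chlorhexidine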
D1 PAM confirm = D1 receptor positive allosteric modulators, retest, confirmation, cell-based, HEK293 D1, CRE-luciferase, duplicate | shares compounds with D1 allo mod | dopamine EC30 potentiation; active compounds read high | luminescence at 10 µM | 2,200 tested, 88% active;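 active = luminescence in either of two replicates above the same-plate mean plus 3 SD of the low-dose dopamine control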
D1 no dopamine = D1 receptor agonism without dopamine, confirmation, mechanism study for D1 allosteric modulator project, cell-based, HEK293 D1, CRE-luciferase, secondary assay 1; shares compounds with D1 allo mod; luminescence, no dopamine; active compounds read high; luminescence at 10 µM; 1,900 tested, 0.8% active; AID 646, 2007; in the data active = luminescence above about 3900
Isoprot counter = isoproterenol response counter-screen activity for D1 modulators. shares compounds with D1 allo mod. AID 647. HEK293 D1 CRE-luciferase, isoproterenol EC30 counter-screen; active compounds read high. 2,200 tested, 63% active. luminescence at 10 µM;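 active = luminescence in either replicate above plate mean of wells with a partly effective reference agonist dose plus 3 SD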;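 note: isoproterenol raises cAMP through native beta-adrenoceptor Gs so signal bypasses D1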
Numbers without * were called inactive; · = not tested or not shown. Cut-off read from the data, not from the text of the source, unless noted: active = inhibition above about 20% (passing the limit was not always enough); inactive = the rest.

SMILES	FXIIa mix inh	TNAP act mid DEA	FXIa inh mix	HePTP inhibitor	D1 allo mod	Candida biofilm	D1 PAM confirm	D1 no dopamine	Isoprot counter
O=C(Nc1cc(Cl)ccc1C(=O)O)c1ccc(Br)cc1	·	·	·	0.5	·	·	·	·	·
Cn1nnnc1SCC(=O)Nc1nc(-c2ccccc2)c(-c2ccccc2)o1	2.1	0.9	-0.4	10.9	3.75*	-4.6	9488*	1600	2400
CCCCOc1ccc(C(=O)N2CCN(c3cccc(C)c3C)CC2)cc1	·	·	·	-12.2	·	·	·	·	·
O=C(NCCc1cccc(C(F)(F)F)c1)C(=O)Nc1ccccc1	·	·	·	-9.1	·	·	·	·	·
c1coc(CNc2nc(-c3ccncc3)cs2)c1	14.3	0.9	3.2	7.4	3.57*	6.8	8460*	1716	3840*
CC(C)Cn1c(-c2cccs2)nc2nc3ccccc3nc21	-1.3	0.8	-5.0	5.0	4.73*	-1.5	10104*	1776	3488
COc1ccccc1/C=C1\SC(=S)N(C2CCS(=O)(=O)C2)C1=O (stereo unspecified)	·	·	·	-5.4	·	·	·	·	·
CCCc1nc(N)c(C#N)c(N)c1C#N	-1.7	0.8	2.1	-0.9	18.7*	6.7	17760*	1744	3804*
CCOC(=O)c1c(C)oc2c1c(C=NCC1CCCO1)c(O)c1ccccc12 (stereo unspecified)	9.7	0.9	9.0	-7.5	0.119	2.7	·	·	·
Cc1cccnc1NC(=O)c1cc2c(ccc3ccccc32)oc1=O	·	·	·	1.5	·	·	·	·	·
CSc1nnc2n(-c3ccccc3)c(=O)c3c4c(sc3n12)CCC4	-0.4	1	5.9	0.1	17.2*	7.1	18696*	1684	5104*
COc1ccc(OC)c(NC(=O)CCc2ccccc2)c1	·	·	·	0.5	·	·	·	·	·
Cc1c(NS(=O)(=O)CC23CCC(CC2=O)C3(C)C)c(=O)n(-c2ccccc2)n1C (stereo unspecified)	4.2	1.1	5.4	7.8	3.31*	2.0	6536	1760	3176
CC(C)Cc1nc(N2CCN(C(=O)c3ccccc3)CC2)c(C#N)c2c1CCC2	·	·	·	·	·	0.8	·	·	·
CC(=O)c1ccc(NC(=O)c2cc3nc(-c4ccc(Br)cc4)cc(C(F)(F)F)n3n2)cc1	·	·	·	6.9	·	·	·	·	·
CCOC(=O)C1CCN(C(=O)c2ccco2)CC1	8.8	0.9	2.7	5.4	4.42*	5.5	4108	1740	2940
C1=Nc2c(NCc3ccccc3)ncnc2Oc2ccccc21	-1.2	0.9	-2.4	-4.5	7.98*	2.8	10088*	1584	4088*
COc1ccc(C(=O)CSc2nc(SC)ns2)cc1OC	1.9	0.9	-7.5	3.5	8.38*	7.5	17700*	1872	4392*
O=C(NCc1cccnc1)c1ccc(-c2ccccc2)cc1	·	·	·	-0.9	·	·	·	·	·
C=CCN=C(NC#N)SCC(=O)c1cccc(OC)c1	2.4	0.9	-0.5	5.9	11.9*	7.5	10808*	1776	3492*
COc1ccc(CNc2nc(NCc3ccc(OC)cc3)n(S(C)(=O)=O)n2)cc1	-7.3	0.8	5.8	4.2	4.7*	4.9	9448*	1620	4064*
Cc1nn(-c2ccccc2)cc1/C=N/O	4.4	1	-0.2	10.4	4.27*	4.1	7640*	·	2532
